The text below walks through data of PubChem BioAssay (NCATS).

Unmarked numbers belong to inactive results. Records with an inconclusive call do not appear. The source made the active and inactive calls. Calls follow the shape of the dose curve; as a rule, active = well fitted curve in the direction sought with a large enough effect; inconclusive = small, poorly fitted or top-dose-only effect, or another doubt; inactive = no such curve, though single readings can be large; an effect the other way counts as inactive or inconclusive. Peptide text beside a SMILES is read from it. * marks the point of attachment. Octanoyl = CCCCCCCC(=O)*

The subject of assay [1] is Zika virus NS2B-NS3 protease (linked construct). Kind of assay: Primary screen NINDS Rhodamine qHTS for Zika virus inhibitors (AID 1347160). Also: nearly all actives have a fitted effect of over 55% in size. Also: potency is read from the fitted curve at half-maximal effect. Summed up: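 Single-chain NS2B-NS3 protease, 25 nM, pH 8.0; compounds preincubated 15 min. Activity: Rhodamine110 release from 1.5 microM substrate over 15 min, room temperature, data fitted to 4-parameter Hill.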
Assay [2] is described as follows: OV-KATE Cancer Cell Toxicity qHTS against the NCATS CANVASS Library (AID 1347345). Summed up: (§1)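 Viability was assessed by adding CellTiter-Glo reagent to treated cultures and reading luminescence after 15min at room temperature. Treatment lasted 72 h at 37 degrees C/5% CO2, using an 11-point series on 1000 cells/well.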
Assay [3] can be described thus: HPAF-II Cancer Cell Toxicity qHTS against the NCATS CANVASS Library (AID 1347346). Also: series mostly up to about 38 µM; nearly all actives have a fitted effect of over 55% in size. In a few lines: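 First, HPAF-II cells are plated (1000 cells/well) and held 4 h at 37 degrees C. Next, compounds are pin-transferred as an 11-point series. After 72 h, CellTiter-Glo is added and luminescence measured.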
Assay [4] can be described thus: OV-SAHO Cancer Cell Toxicity qHTS against the NCATS CANVASS Library (AID 1347348). Also: series mostly up to about 38 µM; nearly all actives have a fitted effect of over 55% in size. Summed up:
as §1

Assay [5] is described as follows: Panc-1005 Cancer Cell Toxicity qHTS against the NCATS CANVASS Library (AID 1347349). Also: series mostly up to about 38 µM; nearly all actives have a fitted effect of over 60% in size. In a few lines: as §1
Assay [6] is described as follows: COV-362 Cancer Cell Toxicity qHTS against the NCATS CANVASS Library (AID 1347352). Also: series mostly up to about 38 µM. In a few lines:
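First, 1000 cells go into each well and rest for 4 hours. Next, an 11-point dilution range is pinned in. Plates then incubate 72 hours before CellTiter-Glo addition and luminescence reading.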

A short description of assay [7]: A2780 Cisplatin Sensitive Ovarian Cancer Cell Toxicity qHTS against the NCATS CANVASS Library (AID 1347353). Also: nearly all actives have a fitted effect of over 60% in size. In a few lines:
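Cells are plated at 750 per well and rest for 4 hours. Compounds are added across eleven concentrations, and incubated 72 hours before ATP is quantified by luminescence.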

Assay [8] in a line: HPAF-II 24hr Apoptosis Induction qHTS against the NCATS CANVASS Library (AID 1347356). Summed up: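 Cells seeded at 500 per well, then compounds pin-transferred in an 11-point concentration series. After 24 hours at 37 degrees C, Caspase-Glo 3/7 was added and luminescence measured following 15 min at room temperature.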
The nature of assay [9]: HPAF-II 12hr Apoptosis Induction qHTS against the NCATS CANVASS Library (AID 1347358). In a few lines: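 Cells plated at 500 per well are dosed with compound and incubated 12 hours at 37 degrees C. Caspase-Glo 3/7 reagent is added and, after 15 min at room temperature, luminescence proportional to caspase activity is measured.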
Assay [10] in a line: HEK293 24hr Apoptosis Induction qHTS against the NCATS CANVASS Library (AID 1347359). Summed up:
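Caspase-3/7 activation measured as luminescence from the DEVD-based Caspase-Glo reagent, 15 min at room temperature, following 24-hour compound treatment of HEK293 cells.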

Assay [11] is described as follows: HPAF-II 18hr Apoptosis Induction qHTS against the NCATS CANVASS Library (AID 1347360). Summed up: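 HPAF-II cells at 500/well were exposed for 18 h at 37 C to an 11-point compound series. Caspase-3/7 activity was read by Caspase-Glo luminescence after 15 min at RT.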
Assay [12] deals with Luciferin 4-monooxygenase (Photinus pyralis) (UniProt P08659). Kind of assay: Firefly luciferase counterscreen qHTS: Assay Interference Panel against the NCATS CANVASS Library (AID 1347363). Also: series mostly up to about 57 µM. Summed up: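 Luminescence inhibition readout: compounds (11-point qHTS) sat 15 min at room temperature with substrate mix (0.013 mM luciferin and ATP), then firefly luciferase was added and signal read 5 min later.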

A short description of assay [13]: qHTS for ATAD5 Agonist screened against the NCATS CANVASS Library (AID 1347367).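 Also: luciferase reporter driven by ATAD5 which rises upon DNA damage.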 In a few lines:
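Luciferase reporter under ATAD5 control, stably integrated in HEK293T cells (2000/well). Compounds (11 points) incubated 16 h at 37C; viability read first by CellTiter-Fluor, then luminescence reporting ATAD5 activation. MMS positive control.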

The nature of assay [14]: MCF7 Cancer Cell Toxicity qHTS against the NCATS CANVASS Library (AID 1347369). Summed up: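 MCF7 cells (500/well) were exposed 72 h at 37 °C to compounds in an 11-point series. Viability was read as ATP content by CellTiterGlo luminescence.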
Assay [15] in a line: J3T Cancer Cell Toxicity qHTS against the NCATS CANVASS Library (AID 1347371). In a few lines:
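Luminescence from CellTiterGlo, reporting cellular ATP, serves as the viability measure after 72 hr compound treatment of J3T canine glioma cells seeded at 500 cells/well.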

A short description of assay [16]: qHTS for Inflammasome Signaling Inhibitors: IL-1-beta AlphaLISA screen against the NCATS CANVASS Library (AID 1347379).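 Also: human THP-1 cells primed with LPS then triggered with ATP.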 Summed up:
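Secreted IL-1B from human THP-1 cells quantified by AlphaLISA 16 hr after compound addition (final up to 57.5 uM). A 1 hr compound pretreatment preceded inflammasome activation with 250 ng/mL LPS plus 1.25 mM ATP (final).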

Sequence of Luciferin 4-monooxygenase (Photinus pyralis) (P08659 whole entry, looked up): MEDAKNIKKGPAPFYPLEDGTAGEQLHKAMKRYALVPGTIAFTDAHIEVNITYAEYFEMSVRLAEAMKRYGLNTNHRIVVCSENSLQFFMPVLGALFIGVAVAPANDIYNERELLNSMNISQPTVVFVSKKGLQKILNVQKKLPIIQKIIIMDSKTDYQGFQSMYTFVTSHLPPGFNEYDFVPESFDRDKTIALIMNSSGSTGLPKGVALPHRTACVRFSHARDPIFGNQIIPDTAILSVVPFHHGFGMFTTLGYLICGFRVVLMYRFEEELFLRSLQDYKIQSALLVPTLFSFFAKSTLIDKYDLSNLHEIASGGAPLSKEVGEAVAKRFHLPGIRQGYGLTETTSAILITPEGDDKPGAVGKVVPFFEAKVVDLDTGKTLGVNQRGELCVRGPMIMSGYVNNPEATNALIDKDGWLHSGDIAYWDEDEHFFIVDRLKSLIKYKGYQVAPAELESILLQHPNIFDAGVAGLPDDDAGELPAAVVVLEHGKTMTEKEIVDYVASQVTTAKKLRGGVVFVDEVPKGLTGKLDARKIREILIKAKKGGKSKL

On to `C[C@H]1C[C@@H]([C@@H]2CC[C@]34O[C@H](CC[C@@]35C[C@H](C)C(=O)O5)CN24)OC1=O`, for which the Potency entry in assay [1], in assay [2], in [3], in [4], in [5] and in assay [6] was “inactive” each time. Besides, the Potency result in assay [7], in assay [9], in assay [10], in assay [11], in [12] and in assay [13] was “inactive” throughout. Besides, the Potency result in assay [14], in [15] and in assay [16] was “inactive” in each case. Also, the result in assay [8] was inactive.

For `C[C@@H](CCC[C@]1(C)C(=O)C=C[C@]23C[C@H]4C[C@H](O[C@@]4(C)C2)C31)C(=O)N[C@@H](CO)C(=O)O` (stereo partly drawn), the Potency result in [1], in assay [2], in [3], in assay [4], in assay [5] and in [6] was “inactive” each time. For the same molecule, the Potency result in assay [7], in [9], in [10], in [11], in [12] and in assay [13] was “inactive” in each case. The Potency entry in [14], in assay [15] and in assay [16] was “inactive” each time. In addition, the call in assay [8] was inactive.

Turning to `C/C1=C\CC(=O)/C=C/C=C\c2csc(n2)[C@@H](C)NC(=O)C[C@@](S)([C@@H](C)C(=O)O)CC1`, the Potency in assay [1] was 7.82 µM (active). Further, the Potency entry in assay [2], in [3], in [4], in assay [5], in assay [6] and in assay [7] was “inactive” throughout. For the same molecule, the Potency result in [9], in assay [10], in [11], in assay [13], in assay [14] and in assay [15] was “inactive” throughout. Further, in assay [16], the Potency result was “inactive”. Also, the outcome in [8] was inactive.

As for `CC1C(=O)C23CCC1C[C@@]21O[C@H]2C(C)(C)C=CC(=O)[C@@]23COC1=O` (stereo partly drawn), the Potency entry in assay [1], in [2], in assay [3], in assay [4], in assay [5] and in assay [6] was “inactive” throughout. In addition, the Potency result in assay [7], in assay [9], in assay [10], in assay [11], in assay [12] and in [13] was “inactive” each time. The Potency result in assay [14], in assay [15] and in assay [16] was “inactive” each time. In addition, the molecule was classed as inactive in [8].

For the molecule `CCCCCCCC(=O)N[C@@H](CC(C)C)C(=O)N[C@H](C=O)CCC(=O)O` (Octanoyl-Leu-Glu-aldehyde), the Potency in [1] is 39.2 µM (active). In addition, the Potency entry in assay [2], in [3], in assay [4], in [5], in assay [6] and in assay [7] was “inactive” each time. Further, the Potency result in assay [9], in assay [10], in assay [11], in assay [12], in assay [13] and in [14] was “inactive” each time. Further, the Potency result in assay [15] and in assay [16] was “inactive” each time. The call in assay [8] was inactive.

Take `O=c1cc(-c2ccc(O)cc2)oc2c([C@@H]3OC(CO)[C@H](O)[C@@H](O)[C@H]3O)c(O)cc(O)c12` (stereo partly drawn): in [1], the Potency is 17.5 µM (active). Further, the Potency result in [2], in [3], in [4], in [5], in assay [6] and in assay [7] was “inactive” each time. The Potency entry in assay [9], in assay [10], in [11], in [12], in assay [13] and in assay [14] was “inactive” throughout. Further, the Potency entry in assay [15] and in assay [16] was “inactive” in each case. The result in [8] was inactive.

Turning to `COc1cc(/C=C/C(=O)O)ccc1O`, the Potency result in [1], in assay [2], in assay [3], in [4], in assay [5] and in assay [6] was “inactive” throughout. Moreover, the Potency entry in assay [7], in assay [9], in assay [10], in assay [11], in [12] and in [13] was “inactive” in each case. The Potency result in assay [14], in [15] and in [16] was “inactive” throughout. For the same molecule, the molecule was called inactive in assay [8].

In the case of `C/C=C/c1cc(OC)c2c(c1)[C@@H](C)[C@H](c1ccc(O)c(OC)c1)O2`, the Potency in [1] is 55.3 µM (active). For the same molecule, the Potency result in assay [2], in assay [3], in assay [4], in assay [5], in [6] and in assay [7] was “inactive” each time. Also, the Potency result in assay [9], in [10], in assay [11], in assay [12], in assay [13] and in [14] was “inactive” throughout. The Potency entry in assay [15] and in [16] was “inactive” each time. For the same molecule, the molecule was called inactive in assay [8].

Consider `C=C[C@]1(C)CC[C@@H]([C@H](C)C(=O)/C=C/C(C)C)O1`, for which the Potency result in assay [1], in assay [2], in assay [3], in assay [4], in assay [5] and in assay [6] was “inactive” throughout. The Potency entry in [7], in assay [9], in assay [10], in assay [11], in [12] and in assay [13] was “inactive” each time. The Potency result in assay [14], in assay [15] and in assay [16] was “inactive” in each case. In addition, the molecule was classed as inactive in assay [8].
